Source: PubChem (several laboratories)
This is a sample that favours compounds with a hit; in the whole collection about 1.5% have one here.
hDAT+cocaine = human DAT dopamine uptake with cocaine, either direction; Q01959; LLC-PK1 hDAT cells, [14C]-dopamine uptake with cocaine IC80; actives deviate in either direction; B-score at 10 µM; hit rate 1.3% among 110,000; AID 449768;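 active = Z score or B-score, a plate-position-corrected score, falls beyond the plate's 99.7% confidence bounds, in either direction; inactive = both scores lie inside the 99.7% bounds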;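 also: scored against the spread of the other compound wells on the same plate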
Target sequence (Q01959 whole entry, looked up): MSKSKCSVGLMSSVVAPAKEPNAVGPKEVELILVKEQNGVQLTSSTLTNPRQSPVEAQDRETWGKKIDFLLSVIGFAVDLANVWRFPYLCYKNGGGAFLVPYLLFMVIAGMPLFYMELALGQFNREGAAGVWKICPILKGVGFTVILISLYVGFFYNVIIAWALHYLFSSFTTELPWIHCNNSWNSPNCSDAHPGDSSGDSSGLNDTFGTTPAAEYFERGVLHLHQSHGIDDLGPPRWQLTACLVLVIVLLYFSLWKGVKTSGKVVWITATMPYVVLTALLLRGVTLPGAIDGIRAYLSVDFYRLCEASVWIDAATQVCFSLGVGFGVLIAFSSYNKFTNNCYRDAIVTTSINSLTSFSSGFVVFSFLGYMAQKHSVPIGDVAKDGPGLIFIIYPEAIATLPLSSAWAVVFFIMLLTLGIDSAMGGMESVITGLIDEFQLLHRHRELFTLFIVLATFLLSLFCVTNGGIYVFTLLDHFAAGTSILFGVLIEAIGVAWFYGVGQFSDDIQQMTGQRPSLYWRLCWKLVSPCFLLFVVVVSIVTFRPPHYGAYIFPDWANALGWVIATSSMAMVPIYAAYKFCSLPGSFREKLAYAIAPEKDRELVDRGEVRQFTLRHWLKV
MRP-1 activ = activates MRP-1 | hit rate 0.61% among 140,000 | H69AR cells + doxorubicin, viability rescue, CellTiter-Glo | AID 799 | viability increase, % at 10 µM;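 active = viability gain under doxorubicin at or above a set limit, the compound median plus 3 SD, cut at about 4.7% in these data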;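 also: MRP-1 overexpressing cells given doxorubicin 25 µM after compound pretreatment; 18-22 h compound pretreatment then 72 h with doxorubicin before readout; 0% = doxorubicin-only wells and 100% = vehicle-treated cells without doxorubicin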
MRP resist rev = reverses drug resistance mediated by MRP; H69AR cells + 2 uM doxorubicin, CellTiter-Glo, 72 h; differential viability (reversal), % at 10 µM; hit rate 0.04% among 85,000;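 active = viability drop by adding the cancer drug above about 55%, with treated viability meeting a 40% cutoff, limit read from the data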;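 also: viability without doxorubicin minus viability with 2 µM doxorubicin for each compound; larger differential means the compound sensitizes cells more to doxorubicin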
An asterisk follows results filed as active; . = not tested or not shown.

SMILES	hDAT+cocaine	MRP-1 activ	MRP resist rev
C#CCNC(=O)C1=C[C@H](c2ccc3c(c2)OCO3)C[C@H](OCc2ccc(CO)cc2)O1	1.27	.	.
CCOc1ccccc1C(=O)OCC(=O)Nc1ccc(OC(F)F)cc1	0.452	13.6*	.
CSCC[C@H](NC(=O)C(C)Oc1ccc(Cl)cc1)c1nc2ccccc2[nH]1 (some centres undefined)	.	-2.3	.
Cc1cccc(C(C)Nc2ccc([N+](=O)[O-])cn2)c1 (centres undefined)	-0.935	-1.3	.
O=C(CSc1ncn[nH]1)N1N=C2/C(=C/c3ccco3)CCCC2C1c1ccco1 (centres undefined)	1.32	8.4*	-6.0
Cc1ccc(OCC(=O)N/N=C\c2ccncc2)c(C)c1	.	-2.7	.
N#Cc1c(Cl)c(Cl)c2nnc(-c3ccc(Br)cc3)n2c1Cl	0.969	-2.7	.
COC(=O)N1[C@H](C)C=C[C@]1(Cc1ccccc1)C(=O)NCCCNc1ncc(C(F)(F)F)cc1Cl	0.113	.	.
COC(=O)C(Cc1ccc(OC(=O)c2ccccc2C)cc1)N1Cc2ccccc2C1=O (centres undefined)	3.3*	-1.8	.
Cc1nc(Cl)sc1C(=O)Nc1cccc2ccccc12	.	-3.1	.
COc1ccc(N2CCN(c3oc(COc4ccc(Cl)cc4)nc3C#N)CC2)cc1	-0.297	5.8*	.
Oc1c(Cl)cc(Cl)cc1C(C#Cc1ccccc1)N1CCOCC1 (centres undefined)	0.71	-2.6	.
COC(C[C@@H](O)CC(=O)[C@H](C)OCc1ccccc1)OC	-0.0812	.	.
O=S(=O)(c1ccc(Cl)cc1)N1CCN(C(=S)Nc2ccc(F)c(Cl)c2)CC1	.	-1.3	.
COc1ccc(-c2nc(CSCC(=O)N3CCC(C(N)=O)CC3)c(C)o2)cc1OC	0.5	-2.8	.
N#Cc1cc2c(nc1SCC(=O)Nc1sc3c(c1C#N)CCC3)CCC2	-0.316	-4.3	-27.3
NS(=O)(=O)c1ccc(NC(=O)C2CCCO2)cc1 (centres undefined)	1.03	-0.9	-26.7
CCOC(=O)c1c(NC(=O)C2=C(C)NC(=S)NC2c2ccc(CC)cc2)sc(C)c1C (centres undefined)	.	-1.7	.
Cc1ccc(C(c2nnnn2CS(=O)(=O)c2ccc(C)cc2)N2CCN(c3ncccn3)CC2)cc1 (centres undefined)	0.969	10.6*	-8.3
O=C(COC(=O)c1cc([N+](=O)[O-])ccc1NCc1ccccc1Cl)NCC(F)(F)F	.	-4.9	.
O=C(NCc1cccnc1)NC(C(F)(F)F)C(F)(F)F	-0.585	-1.9	-4.1
CCN(CC)S(=O)(=O)c1ccc(Cl)c(C(=O)Nc2cc(C)nn2-c2ccccc2)c1	.	-2.4	.
Cc1nc2c(-c3ccc(F)cc3)c(C)nn2c(C)c1CCC(=O)N1CCC(Cc2ccccc2)CC1	-0.516	-4.3	34.6
O=C(CCn1c(=O)oc2ccccc21)N1CCCCCC1	-0.0205	-0.4	11.5
O=C1/C(=C\c2ccco2)SC(=S)N1c1ccccc1	.	4.7*	.
SMILES	hDAT+cocaine	MRP-1 activ	MRP resist rev
O=C(c1ccc(CS(=O)(=O)c2ccc(Br)cc2)o1)N1CCN(C2CCCCC2)CC1	.	-2.5	74.0*
Cc1cc(S(=O)(=O)NCc2ccccc2)ccc1OCC(=O)Nc1cccc([N+](=O)[O-])c1	.	-1.4	.
COc1ccc(CC(=O)Nc2ccccc2C(=O)N2CCOCC2)cc1OC	.	0.5	.
COc1ccc(C(=O)N/N=c2\oc3ccccc3cc2C(=O)NCc2ccccc2)cc1	.	-0.5	.
O=C(NC(=S)Nc1nc(-c2ccccc2)cs1)c1cccs1	.	-1.4	.
Cc1noc(/C=C/N(C)C)c1S(=O)(=O)N1CCCC(C(=O)NC2CCCCC2)C1 (centres undefined)	1.47	9.3*	-13.7
Cc1[nH]c2ccccc2c1/C=C(\C#N)S(=O)(=O)c1ccccc1	0.811	-1.3	-15.3
COc1ccc(-n2c(C)nc(=O)c(-c3ccccc3)c2C)cc1	1.13	8.2*	3.8
CC(C)NC(=O)c1ccccc1NC(=O)C1CCCO1 (centres undefined)	-0.0339	0.0	3.6
Cc1cc2ccccc2c(=O)n1CC(=O)NCC(=O)N(C)C1CCCCC1	0.303	-0.8	2.1
O=C(COC(=O)c1ccccc1OCC(=O)Nc1ccc(Br)cc1)Nc1ccccc1	.	-2.5	.
N#C/C(=C\c1ccc(O)c(O)c1)S(=O)(=O)c1ccccc1	-2.62*	-1.4	.
COc1cc2cc(CN(C(=O)Nc3ccccc3)C3CCCC3)c(=O)[nH]c2cc1OC	3.29*	-3.3	-13.3
O=C(CSC1=NCCS1)N1CCN(c2ccc(Cl)cc2)CC1	2.65*	-5.2	-11.6
CCc1cc2cc(C(=O)N3CCN(c4ccccc4)CC3)sc2s1	-0.0898	-0.4	-3.0
CC1=Nn2c(nnc2-c2cccs2)SC1	-3.35*	-0.7	.
CCCOC(=O)CCc1n[nH]c(=O)[nH]c1=O	-0.0724	-2.5	9.3
CC1Cc2ccccc2N1C(=O)CSc1nc2c(c(=O)n(C)c(=O)n2C)n1Cc1ccc(F)cc1 (centres undefined)	-6.93*	.	5.1
CC(C)(C)n1nnnc1CN(Cc1ccco1)Cc1cc2cc3c(cc2[nH]c1=O)OCO3	1.52*	-1.9	-6.5
C[C@]12CCC[C@H](O1)c1c(cc3c(c1O)C(=O)c1c(O)cc(O)cc1C3=O)O2	-0.722	.	.
COc1ccccc1-n1cnc2cc(NCc3cccs3)ccc21	-2.52*	-1.3	-22.5
COc1ccc(N(Cc2ccccc2)C(=O)c2ccccc2[N+](=O)[O-])cc1	-1.17	-2.9	.
COc1ccc([C@H]2/C=C\CN(C(=O)c3ccccc3)[C@@H](C)C(=O)N2Cc2ccc(F)cc2)cc1	0.515	.	.
O=C(Nc1nc(-c2ccccc2)cs1)c1ccc(Br)o1	-0.958	6.9*	.
CN(C)c1ccc(/C=C/c2cc[n+]([O-])cc2)cc1	-1.59	-0.6	6.0
SMILES	hDAT+cocaine	MRP-1 activ	MRP resist rev
Cc1nnc(NC(=O)c2ccccc2F)s1	0.141	1.7	21.5
Cc1noc(/C=C/N(C)C)c1S(=O)(=O)N1CCCC(C(=O)Nc2ccc3c(c2)OCO3)C1 (centres undefined)	1.16	3.2	9.6
O=C(CN(c1ccccn1)S(=O)(=O)c1ccccc1)N/N=C/c1cccc([N+](=O)[O-])c1	.	-1.2	.
CC1=CC(C)C2COC(c3ccc[n+](C)c3)C1C2C (centres undefined)	.	-0.4	.
Cc1ccnc(NS(=O)(=O)c2ccc(NS(=O)(=O)c3ccccc3)cc2)n1	-0.706	1.1	-28.1
CCc1c(C)sc(NC(=O)c2cc(-c3ccc(O)cc3)on2)c1C#N	-0.252	-1.9	-9.7
CCOC(=O)CSc1nnc2n1C(C)(C)Cc1ccccc1-2	0.329	-1.5	-10.2
COc1ccc(/C=N/NC(=O)c2ccccc2F)cc1CN1CCN(c2ccc(F)cc2)CC1	.	-1.8	.
O=C(Nc1nc2ccccc2s1)C1=NN(c2ccccc2)C(=O)CC1	.	-2.6	.
COc1cc2cc(CN(Cc3nnnn3Cc3ccco3)C3CCCCC3)c(=O)[nH]c2cc1OC	3*	-2.5	-16.8
COc1ccc(NC(=O)c2ccccc2NC(=O)C2CCCO2)cc1 (centres undefined)	-9.04*	-0.5	-0.4
CC(NS(=O)(=O)c1ccccc1)C(c1cccs1)N1CCN(c2ccccc2)CC1 (centres undefined)	4.82*	-1.1	6.8
CS(=O)(=O)c1ccc(CNC(=O)C2(C(F)(F)F)C/C(=C\Cc3ccccc3)CCCO2)cc1 (centres undefined)	0.442	.	.
CCCCCC(=O)Nc1cccc(C2=NOC3(C2)C[C@H](C(N)=O)N(C(=O)c2ccccc2C(=O)c2ccccc2)C3)c1 (some centres undefined)	3.69*	.	.
Cc1nc(N2CCN(C)CC2)[nH]c(=O)c1Cc1cccc2ccccc12	2.48*	-3.1	3.0
Cc1nn2c(c1-c1ccc(Cl)cc1)N=C(c1ccco1)CC2c1ccccc1 (centres undefined)	0.301	-4.8	5.0
